PubChem BioAssay
The source made the active and inactive calls.

Tests used:
[1] = test system: Plasmodium falciparum Sir2 (PF13_0152, Sir2A); assay: pfSir2 binders on small-molecule microarrays, primary screen, biochemical, small-molecule microarray, 635 nm fluorescence (AID 1098); conditions: small-molecule microarray binding, fluorescence 635 nm; higher = more signal;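 note: score merges spot fluorescence intensity with its signal-to-noise ratio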
[2] = small-molecule microarray binders of probe aDKK1, primary screen, biochemical, biotinylated probe, 635/667 nm fluorescence (AID 1099); conditions: higher = more signal;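 note: score merges 667nm spot fluorescence with signal to noise across triplicate slides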
[3] = small-molecule microarray binders of probe aCHRDL2, primary screen, biochemical, biotinylated probe, 635/667 nm fluorescence (AID 1100); conditions: higher = more signal
[4] = splicing luciferase reporter signal modulators, primary screen, spliceosome inhibition project, cell-based, HEK293, splice +/- reporter (AID 1101); conditions: luminescence, 24 h, higher = more signal, called active from +8 up or from −8 down;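 note: HEK293 cells carrying a splicing-competent luciferase reporter gene; test concentration not given here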
[5] = target: Fibroblast growth factor 10 (Homo sapiens) (UniProt O15520); assay: FGF10 binders on small-molecule microarrays, primary screen, biochemical, small-molecule microarray, 635 nm fluorescence (AID 1102); conditions: FGF10 binding, fluorescence 635 nm, higher = more signal
Chain of Fibroblast growth factor 10 (Homo sapiens) (O15520 whole entry, looked up): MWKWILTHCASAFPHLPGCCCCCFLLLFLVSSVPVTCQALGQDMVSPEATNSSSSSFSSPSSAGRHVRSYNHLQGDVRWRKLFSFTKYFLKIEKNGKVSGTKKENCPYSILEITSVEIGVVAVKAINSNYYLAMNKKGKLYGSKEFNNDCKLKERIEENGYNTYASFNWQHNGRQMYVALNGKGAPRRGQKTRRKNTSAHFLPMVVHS

[6] = test system: glycogen synthase kinase-3 (GSK3A per assay name; protocol says GSK3B); assay: GSK3 binders on small-molecule microarrays, primary screen, biochemical, small-molecule microarray, 635 nm fluorescence, GSK3A (AID 1103); conditions: small-molecule microarray binding, fluorescence 635 nm; higher = more signal; note: the record names both GSK3A and GSK3B
[7] = target: Epidermal growth factor receptor (Homo sapiens) (UniProt P00533); assay: EGFR binders on small-molecule microarrays, primary screen, biochemical, small-molecule microarray, 635 nm fluorescence (AID 1104); conditions: EGFR binding, higher = more signal;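 note: score merges 667 nm emission intensity with spot signal to noise over triplicate slides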
Chain of Epidermal growth factor receptor (Homo sapiens) (P00533 whole entry, looked up): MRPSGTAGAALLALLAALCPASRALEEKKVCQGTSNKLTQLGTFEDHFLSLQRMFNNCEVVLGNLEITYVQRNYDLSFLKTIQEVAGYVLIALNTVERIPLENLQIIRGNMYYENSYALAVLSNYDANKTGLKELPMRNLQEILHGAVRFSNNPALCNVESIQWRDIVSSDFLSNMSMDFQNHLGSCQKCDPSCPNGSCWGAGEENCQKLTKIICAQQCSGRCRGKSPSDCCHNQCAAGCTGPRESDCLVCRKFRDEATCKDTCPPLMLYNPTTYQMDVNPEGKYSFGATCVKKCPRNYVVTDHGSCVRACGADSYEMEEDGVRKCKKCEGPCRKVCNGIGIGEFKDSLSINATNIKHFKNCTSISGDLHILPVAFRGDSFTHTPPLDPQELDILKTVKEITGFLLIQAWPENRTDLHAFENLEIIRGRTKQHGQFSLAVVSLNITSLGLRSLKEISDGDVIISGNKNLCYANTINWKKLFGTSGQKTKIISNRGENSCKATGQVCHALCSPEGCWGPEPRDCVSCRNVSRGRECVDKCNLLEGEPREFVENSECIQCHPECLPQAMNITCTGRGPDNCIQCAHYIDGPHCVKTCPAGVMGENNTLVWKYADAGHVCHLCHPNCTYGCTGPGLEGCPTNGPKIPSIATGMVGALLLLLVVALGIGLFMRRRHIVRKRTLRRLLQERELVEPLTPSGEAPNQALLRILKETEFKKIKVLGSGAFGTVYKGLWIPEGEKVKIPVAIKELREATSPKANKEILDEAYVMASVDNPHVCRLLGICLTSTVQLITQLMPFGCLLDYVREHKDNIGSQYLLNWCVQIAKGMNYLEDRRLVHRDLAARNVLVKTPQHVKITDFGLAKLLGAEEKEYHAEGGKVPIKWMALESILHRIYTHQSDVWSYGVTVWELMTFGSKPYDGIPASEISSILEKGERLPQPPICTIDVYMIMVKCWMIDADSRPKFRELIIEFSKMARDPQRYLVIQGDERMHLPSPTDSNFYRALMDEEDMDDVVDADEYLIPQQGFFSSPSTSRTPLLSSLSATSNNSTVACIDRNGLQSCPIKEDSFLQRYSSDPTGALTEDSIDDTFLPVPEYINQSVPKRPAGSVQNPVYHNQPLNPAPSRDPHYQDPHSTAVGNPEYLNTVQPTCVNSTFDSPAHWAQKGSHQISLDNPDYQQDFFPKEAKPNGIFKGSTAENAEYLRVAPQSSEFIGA

[8] = target: Follistatin-related protein 3 (Homo sapiens) (UniProt O95633); assay: FSTL3 binders on small-molecule microarrays, primary screen, biochemical, small-molecule microarray, 635 nm fluorescence (AID 1105); conditions: FSTL3 binding, higher = more signal;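 note: score merges emission near 667 nm and signal to noise per printed spot across three slides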
Chain of Follistatin-related protein 3 (Homo sapiens) (O95633 whole entry, looked up): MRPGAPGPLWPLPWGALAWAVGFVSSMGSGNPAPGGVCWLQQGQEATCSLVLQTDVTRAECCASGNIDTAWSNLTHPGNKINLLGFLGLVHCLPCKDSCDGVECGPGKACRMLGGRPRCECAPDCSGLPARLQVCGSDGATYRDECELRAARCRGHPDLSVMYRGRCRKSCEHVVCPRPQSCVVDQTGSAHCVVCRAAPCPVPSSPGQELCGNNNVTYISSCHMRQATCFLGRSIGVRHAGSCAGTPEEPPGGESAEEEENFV

[9] = target: Dickkopf-related protein 1 (Homo sapiens) (UniProt O94907); assay: DKK1 binders on small-molecule microarrays, primary screen, biochemical, small-molecule microarray, 635 nm fluorescence scan (AID 1106); conditions: DKK1 binding, higher = more signal;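 note: score merges emission near 667 nm with signal to noise over three replicate slides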
Chain of Dickkopf-related protein 1 (Homo sapiens) (O94907 whole entry, looked up): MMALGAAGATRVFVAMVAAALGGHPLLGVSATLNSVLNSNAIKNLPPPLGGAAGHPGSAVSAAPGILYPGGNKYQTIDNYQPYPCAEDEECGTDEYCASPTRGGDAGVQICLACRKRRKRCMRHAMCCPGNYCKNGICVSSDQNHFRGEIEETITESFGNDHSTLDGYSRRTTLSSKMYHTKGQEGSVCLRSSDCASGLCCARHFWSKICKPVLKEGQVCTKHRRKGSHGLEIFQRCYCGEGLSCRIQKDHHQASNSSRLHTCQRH

[10] = test system: Inhibin beta A chain (activin A); assay: INHBA (activin A) binders on microarrays, primary screen, biochemical, small-molecule microarray, 635 nm fluorescence scan (AID 1107); conditions: small-molecule microarray binding, higher = more signal;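 note: mouse activin A protein probed at 4.33 µg/mL on printed slides; score merges bound-protein fluorescence near 667 nm with spot signal-to-noise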
[11] = test system: Human papillomavirus type 1a protein E7 (residues 44-93); assay: HPV1a E7 fragment binders on microarrays, primary screen, biochemical, small-molecule microarray, residues 44-93, 635 nm fluorescence (AID 1108); conditions: small-molecule microarray binding, fluorescence 635 nm; higher = more signal;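 note: E7 fragment applied at 1 µg/mL in TBST for 1 h at 4 C; score combines spot fluorescence with its signal to noise ratio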
[12] = modulators of HCV replicon luciferase signal, primary screen, HCV replication inhibitor project, Huh7 cells, luciferase reporter (AID 1109); conditions: 48 h, higher = more signal;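 note: huh7 hepatoma cells harbouring a luciferase neomycin HCV replicon reporter; luciferase luminescence as measure of HCV replicon replication; test concentration not given here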
[13] = target: Left-right determination factor 2 (Homo sapiens) (UniProt O00292); assay: LEFTY2 binders on small-molecule microarrays, primary screen, biochemical, small-molecule microarray, 635 nm fluorescence scan (AID 1110); conditions: LEFTY2 binding, higher = more signal
Chain of Left-right determination factor 2 (Homo sapiens) (O00292 whole entry, looked up): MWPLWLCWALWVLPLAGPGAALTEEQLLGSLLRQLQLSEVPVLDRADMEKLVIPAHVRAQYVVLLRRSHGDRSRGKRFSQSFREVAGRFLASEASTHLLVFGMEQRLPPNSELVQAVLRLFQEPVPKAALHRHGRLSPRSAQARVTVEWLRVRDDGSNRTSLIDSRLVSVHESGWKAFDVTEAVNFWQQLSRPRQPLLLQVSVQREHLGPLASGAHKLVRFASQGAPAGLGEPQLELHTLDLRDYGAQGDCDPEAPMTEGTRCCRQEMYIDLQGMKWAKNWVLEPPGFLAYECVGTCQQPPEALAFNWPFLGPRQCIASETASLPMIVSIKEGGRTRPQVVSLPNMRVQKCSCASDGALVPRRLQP

[14] = target: Calmodulin-1 (Homo sapiens) (UniProt P0DP23); assay: CALM1 binders on microarrays, EGTA buffer, profiling panel, biochemical, small-molecule microarray, Cy5-labelled CALM1 (AID 1111); conditions: Cy5-CALM1 binding fluorescence, higher = more signal;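 note: labelled calmodulin applied in Tris saline Tween buffer holding calcium plus EGTA and DTT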
[15] = target: Calmodulin-1 (Homo sapiens) (UniProt P0DP23); assay: calcium-bound CALM1 binders on microarrays, profiling panel, artefact control for SMM control-protein annotation, biochemical, small-molecule microarray, Cy5-labelled CALM1, plus calcium (AID 1112); conditions: Cy5-CALM1 binding fluorescence, higher = more signal;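 note: score merges spot fluorescence with signal to noise from triplicate slides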
[16] = small-molecule microarray binders of probe aWnt5a, primary screen, biochemical, biotinylated probe, 635/667 nm fluorescence (AID 1113); conditions: higher = more signal;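 note: score merges 667 nm fluorescence intensity with signal-to-noise per printed feature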
[17] = small-molecule microarray binders of probe aShh, primary screen, biochemical, biotinylated probe, 635/667 nm fluorescence (AID 1114); conditions: higher = more signal;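 note: probe is biotin-labelled aShh protein from a stem cell growth factor screen; measures binding of labelled protein to compounds printed on the slide; score merges feature fluorescence at 667 nm with signal-to-noise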
[18] = small-molecule microarray binders of probe aNog, primary screen, biochemical, biotinylated probe, 635/667 nm fluorescence (AID 1115); conditions: higher = more signal;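 note: probe is biotinylated aNog protein used at 0.15 µg/mL for 1 h at 4 C; z-score combines 667 nm fluorescence of each spot with its signal to noise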
[19] = target: Torsin-1A-interacting protein 1 (Homo sapiens) (UniProt Q5JTV8); assay: LAP1 binders from COS7 cell lysate, primary screen, small-molecule microarray, 635/667 nm fluorescence (AID 1116); conditions: COS7-hLAP1 lysate binding, 635 nm fluorescence, higher = more signal
Chain of Torsin-1A-interacting protein 1 (Homo sapiens) (Q5JTV8 whole entry, looked up): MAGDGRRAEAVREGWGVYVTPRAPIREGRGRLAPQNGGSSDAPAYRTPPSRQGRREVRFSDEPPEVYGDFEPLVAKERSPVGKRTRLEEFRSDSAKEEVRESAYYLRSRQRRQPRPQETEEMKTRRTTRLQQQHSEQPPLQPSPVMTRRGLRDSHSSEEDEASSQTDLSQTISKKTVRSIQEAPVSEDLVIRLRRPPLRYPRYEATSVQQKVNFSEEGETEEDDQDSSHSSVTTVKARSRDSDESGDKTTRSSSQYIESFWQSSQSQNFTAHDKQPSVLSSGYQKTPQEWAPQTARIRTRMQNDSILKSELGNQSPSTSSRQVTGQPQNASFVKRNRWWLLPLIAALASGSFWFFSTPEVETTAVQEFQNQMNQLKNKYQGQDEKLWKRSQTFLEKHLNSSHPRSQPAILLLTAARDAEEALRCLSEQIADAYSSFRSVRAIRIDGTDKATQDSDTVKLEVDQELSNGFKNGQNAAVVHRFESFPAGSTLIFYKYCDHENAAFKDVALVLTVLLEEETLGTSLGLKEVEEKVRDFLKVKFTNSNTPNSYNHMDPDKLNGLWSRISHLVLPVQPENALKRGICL

[20] = target: Alpha-bungarotoxin (Bungarus multicinctus) (UniProt P60615); assay: alpha-bungarotoxin binders on microarray, profiling panel, artefact control for SMM control protein annotation, biochemical, small-molecule microarray, Alexa647 label, 635/667 nm fluorescence (AID 1117); conditions: alpha-BTX-A647 binding fluorescence, higher = more signal
Chain of Alpha-bungarotoxin (Bungarus multicinctus) (P60615 whole entry, looked up): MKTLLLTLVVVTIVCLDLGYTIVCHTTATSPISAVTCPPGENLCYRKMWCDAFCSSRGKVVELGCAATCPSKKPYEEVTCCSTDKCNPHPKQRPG

| SMILES | composite z-score [1] | composite z-score [2] | composite z-score [3] | z-score [4] | composite z-score [5] | composite z-score [6] | composite z-score [7] | composite z-score [8] | composite z-score [9] | composite z-score [10] | composite z-score [11] | z-score [12] | composite z-score [13] | composite z-score [14] | composite z-score [15] | composite z-score [16] | composite z-score [17] | composite z-score [18] | composite z-score [19] | composite z-score [20] |
| --- | --- | --- | --- | --- | --- | --- | --- | --- | --- | --- | --- | --- | --- | --- | --- | --- | --- | --- | --- | --- |
| O=C1C2C=CC(C(O)c3ccc(-c4ccccc4)s3)N(Nc3ccccc3)C2C(=O)N1c1ccccc1 (stereo not given) | 1.5 | 0.753 | 0.953 | 1.1 (inactive) | 0.722 | 0.808 | -0.0664 | 1.03 | -0.632 | 0.845 | 1.47 | -0.978 | -0.44 | 1.45 | 0.133 | 0.105 | 0.634 | 1.38 | 0.537 | 1.46 |
| COc1ccc(C(=O)Nc2cccc(CN3C(=O)[C@]4(O[C@H](CCn5cc(CCO)nn5)[C@@H]([Si](C)(C)c5ccc(OC)cc5)[C@@H]4C)c4ccccc43)c2)cc1 | 0.83 | 0.601 | 0.127 | 2.05 (inactive) | 0.17 | 0.495 | 0.529 | 1.01 | 0.201 | 1.55 | 1.31 | -5.09 | 0.785 | 0.628 | -0.0319 | -0.0685 | -0.0769 | 0.0471 | 0.456 | 0.547 |
| COC(=O)[C@H](Cc1ccccc1)N[C@H](/C=C/C1CC1)[C@@H](O)Cc1ccccc1 | -0.111 | -0.351 | 0.327 | -1.16 (inactive) | -0.66 | -1.22 | -0.579 | -0.244 | -0.506 | 0.0419 | -0.636 | -1.02 | -0.276 | -0.595 | -1.08 | -0.237 | 0.14 | -0.34 | 0.627 | -0.696 |
| CCCCC(=C=CC[C@@H](O)c1ccc(CO)o1)CCO | 0.175 | -0.119 | -0.479 | 0.37 (inactive) | 0.788 | 0.621 | -0.617 | -0.0762 | 0.294 | 1.26 | 0.378 | -0.379 | 0.38 | -0.111 | -0.641 | -0.0462 | 0.365 | -0.158 | 0.148 | -0.168 |
| COC(=O)c1c(CC[C@@H](CO)NC(=O)N[C@@H](Cc2ccccc2)Cn2cc(-c3ccccn3)nn2)oc(C(=O)N2CCOCC2)c1C(=O)OC | 0.327 | -0.299 | -0.247 | 0.373 (inactive) | 0.136 | -0.27 | -0.002 | 0.172 | -0.296 | 0.119 | -0.593 | 0.209 | 0.0348 | -0.194 | 0.0715 | -0.204 | 0.0796 | 0.151 | 0.167 | 0.0762 |
| C=CCC(OC(C)=O)[C@@H]1[C@@H](N(Cc2ccc(-c3cccc(C(F)(F)F)c3)o2)C(=O)Cc2ccc(OC)cc2)c2cc(OCCCO)ccc2N1C(=O)c1ccc2ccccc2c1 (stereo not given in full) | 0.403 | -0.179 | 0.577 | -0.814 (inactive) | -0.344 | -1.46 | -0.488 | 0.195 | -0.298 | 1.39 | -0.759 | 0.613 | -0.394 | -0.477 | -0.506 | -0.124 | -0.214 | -0.261 | -0.157 | -0.0185 |
| CC(=O)NCCCC[C@@H]1NC(=O)[C@H]2C[C@@H](C(=O)O)[C@@H](c3ccc(O)cc3)N2C1=O | 1.43 | 0.13 | 0.372 | -0.177 (inactive) | 1.32 | 1.34 | 1.02 | 1.44 | 1.28 | 1.47 | 1.12 | -3.1 | 1.08 | 0.192 | -0.548 | 0.0825 | 0.108 | 0.005 | 0.0682 | 0.626 |
| O=C1C2C=CC(C(O)C=Cc3ccc([N+](=O)[O-])cc3)N(Nc3ccccc3F)C2C(=O)N1c1ccccc1 (stereo not given) | 0.808 | 0.468 | 0.831 | 0.755 (inactive) | 1.13 | 1.28 | 0.464 | 1.13 | 0.0328 | 1.08 | 1.47 | -0.969 | 0.458 | 1.27 | 0.362 | 0.0037 | 0.166 | 0.581 | 1.18 | 1.12 |
| Cc1ccc([C@H]2C(C(=O)O)=CCN2S(=O)(=O)c2ccc(C)cc2)cc1 | 0.487 | 0.215 | 0.761 | 0.0638 (inactive) | 0.214 | 0.47 | -0.327 | 0.312 | -0.345 | 1.03 | 0.964 | -1.02 | -0.441 | 0.659 | 0.261 | -0.001 | -0.0709 | -0.333 | 1.54 | 0.705 |
| COCCOC(=O)N1C(=O)[C@@]2(c3cc(C#CC4(O)CCCCCC4)ccc31)[C@H](C(=O)Nc1nc3ccccc3s1)[C@H]1C(=O)O[C@H](c3ccccc3)[C@H](c3ccccc3)N1[C@@H]2c1ccccc1OCCO | 1.07 | 0.199 | 0.365 | -0.616 (inactive) | 1.3 | 1.29 | 0.38 | 1.05 | 0.287 | -0.0079 | -0.441 | -1.66 | 0.555 | 1.71 | 0.926 | -0.0165 | 0.321 | 0.546 | 0.547 | 2.37 |
| O=C1O[C@@H](c2ccccc2)[C@@H](c2ccccc2)N2[C@@H](c3ccc(OCCO)cc3)[C@]3(C(=O)Nc4ccc(C#CCCO)cc43)[C@@H](C(=O)NC[C@H](O)c3ccccc3)[C@H]12 | 1.51 | 0.312 | 0.333 | -0.6 (inactive) | 0.84 | 0.905 | 0.94 | 0.956 | 0.687 | 0.73 | 1.4 | -1.25 | 0.25 | 0.604 | 0.174 | 0.119 | 0.493 | -0.398 | 1.09 | 1.24 |
